Reference: PubChem BioAssay AID431 (Sanford-Burnham Center for Chemical Genomics, 2006)
The whole screen tested about 63,000 compounds, of which about 1,100 (1.7%) were called active. The list comes from a sample in which actives are over-represented; it also holds similar structures and randomly drawn compounds. Potency and affinity values are given separately. Values without a mark were called inactive.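 The calls were made as follows: active = compounds whose percent cytotoxicity in the single-dose primary screen, scaled between solvent and toxic-drug controls, exceeds 50; inactive = the rest.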

assay: viability loss of HPDE-C7K cells – cell-based, fluorescence, HTS, primary screen (AID 431); conditions: HPDE-C7K KRASV12 cells, Alamar Blue viability, 48 h; at 10 µM; stronger effect = higher value;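 also: 0% = DMSO solvent wells and 100% = doxorubicin-treated wells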

Compound	cytotoxicity
O=C(CCn1c(=O)c2sccc2n(CC(=O)OCc2ccccc2)c1=O)NCc1ccco1	-12.9%
CCNc1nc(CC)nc2c1oc1ccccc12	-17.1%
Cc1ccnc(SCCn2c(N3CCC(C)CC3)nc3c2c(=O)[nH]c(=O)n3C)n1	5.9%
CC(C)CC(=O)Nc1ccc(-c2cn3ccsc3n2)cc1	56.7% (active)
CN(C1CCCCC1)S(=O)(=O)c1ccc(-n2cnnn2)cc1	-13.1%
Cc1nc2sc(C(c3ccccc3)N3CCN(CCO)CC3)c(O)n2n1 (centres undefined)	-1.5%
Cn1c(SCc2cc(=O)n3cc(Br)ccc3n2)nnc1C1COc2ccccc2O1 (centres undefined)	-2.9%
CCCCOc1ccc(C(=O)OC2CC(C)N(C)CC2C)cc1 (centres undefined)	81.6% (active)
COc1ccc(CCN2C(=O)c3[nH]nc(-c4ccccc4O)c3C2c2cccc(O)c2)cc1OC (centres undefined)	63.4% (active)
Cc1onc(-c2ccccc2)c1C(=O)NCc1ccco1	9%
CC1(C)CC(=O)C(C=Nc2cccnc2)=C(O)C1	7.1%
Cc1cccc2cc(C#N)c(SCC(=O)N3CC(=O)Nc4ccccc43)nc12	65% (active)
O=C(CSc1ncnc2sc3c(c12)CCCCC3)NCc1ccco1	1.1%
CCOc1ccc2noc3c2c1C(=O)c1ccccc1-3	23.3%
c1ccc2c(c1)nc(N1CCOCC1)c1c3ccccc3[nH]c21	-52.3%
CC1=C(C(=O)OC(C)C)C(c2ccccn2)n2ncnc2N1 (centres undefined)	5.9%
CN(C)S(=O)(=O)c1ccc(S(=O)(=O)Nc2ccc3c(c2)oc2ccccc23)cc1	-0.2%
Clc1ccc(-n2ncc3c(NCc4ccco4)ncnc32)cc1	8.8%
Cn1c(C(=O)OCC(=O)NCc2cccs2)cc2sccc21	-3.4%
CCSc1nc2c(c(=O)n(C)c(=O)n2C)n1Cc1ccc(Cl)cc1	1.1%
CN(C)CCCNc1ncnc2c1cnn2-c1ccccc1	0.7%
Cc1ccc2nc(NC3=NCN(Cc4ccco4)CN3)nc(C)c2c1	8.2%
Cc1occc1-c1nnc(SCC(=O)N2CCCc3ccccc32)n1Cc1ccco1	-3.2%
O=C(NCCc1ccccc1)c1cnn2c(C(F)F)cc(C3CC3)nc12	6.9%
Nc1nc(-c2ccccc2)cc(C(F)(F)F)n1	-1.4%
CCCOC(=O)c1ccc(-c2c(C)noc2-c2ccc(OC)cc2O)o1	1.5%
O=C(Nc1ccc2c(c1)OCO2)C1CCCN(S(=O)(=O)c2cccs2)C1 (centres undefined)	0.2%
Cc1ccc2nc(NCc3ccco3)c(C=NCc3ccco3)c(=O)n2c1	-7.1%
CCc1nc(C)ccc1OCC(=O)O	-10.4%
